GLP1R inv ag: inverse agonists of human GLP-1 receptor | P43220 | HEK293 GLP-1R CRE-luciferase, luminescence, 24 h; GLP-1R form is constitutively active | Potency, µM (highest dose often 38.3 µM), for inactives: at the top dose activity change, negative = inhibition, actives largely listed as inhibitors | 1.6% of 410,000 active; further: on the % scale 0 is the no-effect control and ±100 the full control effect; nearly all actives have a fitted effect of over 55% in size
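Inverse agonism was detected as reduced cAMP-driven luciferase luminescence after 24 h compound treatment. The cells were HEK293 clones expressing constitutively active human GLP-1R with the reporter. Reporter-only and GPR119 cell lines served as counterscreen controls.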
GLP1R ag: activates the human GLP-1 receptor | P43220 | HEK293 GLP-1R CRE-luciferase, luminescence, 4-6 h; cells express a hypersensitive GLP-1R form | Potency, µM (titrated, usually from 45.6 µM), without a hit: top-dose activation, actives largely listed as activators | 0.007% of 380,000 active | AID 624172; further: % of control where 0% means no effect
GLS inh: inhibitors of human glutaminase (GLS); O94925; GLS enzymatic activity, qHTS titration; Potency, µM (series often up to 45.5 µM), for the others: at the top dose activity change, negative = inhibition, usual class: inhibitors; 0.21% of 410,000 active; AID 624170; further: on the % scale 0 is the no-effect control and ±100 the full control effect
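Compounds were pin-transferred onto hKGA, after which L-glutamine (1 mM solution) and a detection mix of glutamate oxidase, HRP and Amplex Red were added. Initial and 30 min RT fluorescence reads were collected.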
12-LOX inh: inhibitors of human 12S-lipoxygenase ALOX12. P18054. Potency, µM (highest dose often 108 µM), for the others: at the top dose activity change, negative = inhibition, usual class: inhibitors. AID 1671190. purified 12hLO, xylenol orange hydroperoxide absorbance. 1.1% of 580,000 active; further: on the % scale 0 is the no-effect control and ±100 the full control effect
Target sequence (P18054 whole entry, looked up): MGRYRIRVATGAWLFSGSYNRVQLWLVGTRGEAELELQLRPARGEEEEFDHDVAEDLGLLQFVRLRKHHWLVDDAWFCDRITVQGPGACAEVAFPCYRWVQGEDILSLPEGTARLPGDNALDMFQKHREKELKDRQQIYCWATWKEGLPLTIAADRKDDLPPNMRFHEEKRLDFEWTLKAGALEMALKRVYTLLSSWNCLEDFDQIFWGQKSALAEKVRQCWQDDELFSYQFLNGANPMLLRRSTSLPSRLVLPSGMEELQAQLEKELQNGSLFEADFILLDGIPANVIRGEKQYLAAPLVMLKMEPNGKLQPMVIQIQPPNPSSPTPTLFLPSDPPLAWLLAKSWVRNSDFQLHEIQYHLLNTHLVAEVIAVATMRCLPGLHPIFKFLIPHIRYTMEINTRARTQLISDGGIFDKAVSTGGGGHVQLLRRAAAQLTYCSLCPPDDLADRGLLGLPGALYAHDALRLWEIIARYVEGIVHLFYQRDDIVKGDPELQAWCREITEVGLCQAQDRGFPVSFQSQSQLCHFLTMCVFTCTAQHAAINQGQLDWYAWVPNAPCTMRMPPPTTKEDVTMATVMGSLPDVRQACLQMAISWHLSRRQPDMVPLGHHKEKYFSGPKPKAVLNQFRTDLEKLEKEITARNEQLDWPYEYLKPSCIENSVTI
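Hydroperoxide product was detected by ferrous iron/xylenol orange as the 573 to 405 nm absorbance ratio. Arachidonic acid at 40 uM (final) was turned over for 30 min at room temperature by 150 nM human 12hLO, pH 7.0 Hepes buffer, after 15 min compound preincubation.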
Glioma ERSR ind: inducers of ER stress response in human glioma cells. U87-MG GRP78 promoter luciferase reporter, 16 h. Potency, µM, without a hit: at the top dose activation, hits mostly activators. 0.02% of 420,000 active. AID 602332; further: series mostly up to about 76 µM; % of control where 0% means no effect; nearly all actives have a fitted effect of over 35% in size
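ERSR induction read as luciferase luminescence (Bright-Glo, 10 min at room temperature) in stably transfected human U87-MG glioma cells exposed to compounds for 16 h, using GRP78 as sensor.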
PTHR1 agonist: agonists of human PTHR1 parathyroid hormone receptor; AID 743266; Q03431; HEK293 GP2 PTHR1 cells, GloSensor cAMP luminescence, 1 h; Potency, µM (top dose mostly 115 µM), inactives show at the highest dose activation, most hits filed as activators; 0.075% of 410,000 active; further: nearly all actives have a fitted effect of over 55% in size
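HEK-293-derived GP2 cells expressing PTHR1 and a GloSensor cAMP reporter, 3,000/well, plated overnight, given luciferin plus IBMX (each 0.5 mM as added) for 1 h at 37 °C, then compound for 1 h at 37 °C. Luminescence was read after 15 min at room temperature.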
Numbers without * were called inactive; i = inactive; u = inconclusive; x = no result shown; [ ] = dose if it differs, or a comment. Shown are actives, neighbours in structure and some others; about 2.3% of the full set was active somewhere. The call rests on the fitted dose curve; in most records, active means well fitted curve in the direction sought with a large enough effect; inconclusive means small, poorly fitted or top-dose-only effect, or another doubt; inactive means no such curve, though single readings can be large; an effect the other way counts as inactive or inconclusive. Potency means the concentration at half of the fitted maximal effect.

SMILES	GLP1R inv ag	GLP1R ag	GLS inh	12-LOX inh	Glioma ERSR ind	PTHR1 agonist
CC(C)(C)c1ccc(O)c(NC(=O)c2cc(F)cc(F)c2)c1	x	x	x	30%	x	x
Cc1cc(C)c2c(N)c(C(=O)Nc3ncc(C)s3)sc2n1	1.3µM*	-27%	-11%	0%[57.4 µM]	-17%	-15%[57.5 µM]
COc1cccc(CNC(=O)Nc2cccc(-c3nnc(Cc4ccc5c(c4)OCO5)o3)c2)c1	x	x	x	-10%	x	x
Cc1ccc(Cl)cc1NC(=O)COC(=O)c1ccc(C)c(S(=O)(=O)N2CCCCC2)c1	x	x	x	-7%	x	x
Cc1noc(C)c1S(=O)(=O)N1CC(N(Cc2cccnc2)CC(C)C)C1	x	x	x	67%	x	x
O=C(NCCN1CCCCC1)c1ccc(Cn2c(SCc3ccccc3)nc3ccncc32)cc1	x	x	x	-18%	x	x
Cc1ccc(C2CC(=O)N3CN(Cc4ccccc4)CSC3=C2C#N)cc1 (stereo unspecified)	x	x	x	5.6µM*	x	x
CC(=O)Nc1sc2c(c1CN1CCCC1)CCCC2	-29%	7%	-2%	22%	-1%	i
S=C(NCCc1ccc(Cl)cc1)NC1CCCC1	u	13%	0%	u	3%	-24%
O=C1/C(=C/C=C/c2ccco2)SC(=S)N1NS(=O)(=O)c1ccccc1	u	-2%	16µM*	u	-6%	-13%
CC(C)=CCC/C(C)=C/CNCC(O)CN1CCOCC1 (stereo unspecified)	x	x	x	0.63µM*	x	x
NNc1cccc(S(=O)(=O)c2cccc(NN)c2)c1	x	x	x	11µM*	x	x
O=C(NC1CC1)c1cccc(NC(=O)c2cn(-c3ccccc3)nc2-c2cccnc2)c1	x	x	x	-8%	x	x
O=S(=O)(Nc1ccc(-c2cn3ccsc3n2)cc1)c1ccccc1	x	x	x	35µM*	x	x
Cc1cccc2sc(N(CCCN(C)C)C(=O)c3ccc(C(=O)c4ccccc4)cc3)nc12	5µM*	4%	2%	-2%	-11%	-11%
COC1=C(NCc2ccc3c(c2)OCO3)C(=O)C(OC)=C(NCc2ccc3c(c2)OCO3)C1=O	21%	0%	2%	8.9µM*	-5%	i
Cc1cc(C)c2nc(NNC(=O)c3ccc(S(=O)(=O)N4CCCCC4)cc3)sc2c1	u	1%	-17%	10µM*	-2%	-6%
CCc1ccc(N2CN(Cc3cccnc3)Cn3c2nc(C)c(C)c3=O)cc1	x	x	x	19%	x	x
O=C(O)c1cnc(/C=C/c2cc(Cl)c3c(c2)OCCCO3)s1	x	x	x	-23%	x	x
CN(Cc1nc2ccccc2[nH]1)S(=O)(=O)c1ccc(Cl)cc1C(F)(F)F	x	x	x	3%	x	x
Cc1nn2c(N3CCN(C)CC3)cc(C(C)(C)C)nc2c1-c1ccccc1	7.1µM*	u	-4%	u	-7%	i
Cc1ccc(C(=O)NC(=S)Nc2ccc(N3CCOCC3)cc2)cc1C	5%	-1%	11%	18µM*	-5%	-23%
CN(c1ccc(OCC(=O)N2CCN(c3ccc(F)cc3)CC2)cc1)S(=O)(=O)c1cccs1	11µM*	0%	19%	u	0%	-37%
COc1ccc(CCC(C)NCc2ccc(Cl)c(Cl)c2)cc1 (stereo unspecified)	u	28%	-2%	u	2%	-4%
COc1ccc(-n2nc(C)c([C@@H]3C=C[C@@H](NCc4cccc(Cl)c4)C3)c2C)cc1	x	x	x	-25%[176 µM]	x	x
SMILES	GLP1R inv ag	GLP1R ag	GLS inh	12-LOX inh	Glioma ERSR ind	PTHR1 agonist
N#CC1=C(N)OC2=C(C(=O)CC(c3ccccc3)C2)C1c1cccc(F)c1 (stereo unspecified)	x	x	x	35µM*	x	x
O=C(Cn1sc2ccccc2c1=O)Nc1ccc(F)cc1	u	-5%	u	-111%	-6%	-34%
CCN(CC)S(=O)(=O)c1cc([N+](=O)[O-])ccc1N/N=C(/C)c1cccs1	x	x	x	30%	x	x
CCC(C)c1ccc(NC(=S)NCc2cccs2)cc1 (stereo unspecified)	u	0%	3%	u	10%	-46%
CC(C)CNc1oc(COc2ccc(F)cc2)nc1C#N	x	x	x	15%	x	x
Cc1cc(NC(=S)N(Cc2ccc(Cl)cc2)Cc2ccc(C(=O)O)cc2)ccc1Cl	8.9µM*	0%	15%	40µM*	0%	-31%
Cc1ccc(C2CC(c3cccs3)=NN2C(=O)CSC2=NCCS2)cc1 (stereo unspecified)	4.5µM*	-2%	0%	-57%	-5%	-22%
O=C1CC(NNc2ccccc2)C(=O)N1c1ccc(N2CCCCC2)cc1 (stereo unspecified)	u	1%	3%	6.3µM*	1%	-77%
CCCCCCCCCCCCCCCC[N+](C)(C)CC	11µM*	-4%	u	u	-11%	-21%
CN1CCN(c2ccc(Cl)cc2NC(=O)c2ccc(=O)n(C)n2)CC1	10µM*	-3%	-11%	1%	3%	-20%
COc1ccc(C(=O)N2N=C(C)CC2(O)C(F)(F)F)cc1OC (stereo unspecified)	x	x	x	16%	x	x
C/C(=N\NC(N)=O)c1ccc(Br)cc1	x	x	x	12%	x	x
Cc1ccc(NC(=O)CNC(c2ccccc2)c2ccccc2)c(F)c1	11µM*	8%	4%	-20%	-2%	-19%
COc1ccc(Cl)cc1C(=O)N1CCC2(CC1)CC(=O)c1ccccc1O2	-26%	-5%	8%	u	-4%	-20%
Cc1nc2cc(NC(=O)c3ccc[n+]([O-])c3)ccc2o1	x	x	x	-24%	x	x
Cc1ccc2nc(-c3ccc(NC(=O)c4cccc(F)c4)cc3)oc2c1	x	x	x	-49%	x	x
Clc1ccc(-c2csc(NC3CC3)n2)cc1Cl	x	x	x	10µM*	x	x
O=C(O)CC/C(=C/c1ccc(OC(F)F)cc1)c1nc2ccccc2s1	x	x	x	3%	x	x
CC(C)C[C@@H](CN1CCC[C@@H]1CN1C(=S)NC[C@@H]1Cc1ccccc1)N1C[C@H](Cc2ccc(O)cc2)N(CC2CCCCC2)C1=S	29%	0%	2%	-10%	2%	-18%
CCCNc1nc(NCc2ccccc2OC)c2cnn(C)c2n1	-11%	x	-4%	40µM*	x	-23%
O=C(N/N=C/c1ccccc1O)c1ccc2c(c1)OCO2	u	11%	-1%	3%	-10%	-19%

Assay outcomes (PubChem)
